Screens (PubChem)
VP16 counter: VP16 counterscreen qHTS for inhibitors of ROR gamma transcriptional activity | Potency, µM (top dose mostly 53.6 µM), actives largely listed as inhibitors | AID 2546, 2010 | hit rate 3.5% among 310,000 | Drosophila S2 Gal4-VP16 UAS-luciferase, luminescence, 20 h;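 note: Gal4-VP16 expression switched on by copper sulfate through the metallothionein promoter; nearly all actives have a fitted effect of over 50% in size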
RORgamma inh: qHTS for inhibitors of ROR gamma transcriptional activity. AID 2551, 2010. hit rate 5.4% among 310,000. Drosophila S2 Gal4-RORgamma UAS-luciferase reporter, 20 h. Nuclear receptor ROR-gamma (Mus musculus), P51450. Potency, µM (series often up to 53.6 µM), most hits filed as inhibitors; note: nearly all actives have a fitted effect of over 60% in size
Target sequence (P51450 whole entry, looked up, the tested form may be a part): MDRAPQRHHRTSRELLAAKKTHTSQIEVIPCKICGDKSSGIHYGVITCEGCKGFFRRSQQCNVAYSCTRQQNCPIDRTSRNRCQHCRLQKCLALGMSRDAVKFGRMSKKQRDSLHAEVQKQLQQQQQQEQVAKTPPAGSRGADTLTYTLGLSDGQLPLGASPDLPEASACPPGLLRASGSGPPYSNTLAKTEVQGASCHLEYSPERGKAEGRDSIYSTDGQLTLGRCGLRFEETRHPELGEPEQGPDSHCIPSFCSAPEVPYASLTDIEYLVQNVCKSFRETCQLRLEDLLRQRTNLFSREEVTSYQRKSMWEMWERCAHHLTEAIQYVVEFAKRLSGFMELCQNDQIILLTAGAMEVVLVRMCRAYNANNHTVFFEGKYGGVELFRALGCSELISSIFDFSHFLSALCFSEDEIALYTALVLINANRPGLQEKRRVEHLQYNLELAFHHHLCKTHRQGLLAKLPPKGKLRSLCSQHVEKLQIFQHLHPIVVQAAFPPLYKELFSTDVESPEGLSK
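Schneider cells (Drosophila), stable Gal4 DBD–ROR gamma + UAS-luc; 1 hr cmpd preincubation; Cu2+ induction 700 uM final; 20 hr ambient; luminescence.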
SW480 rereplic: A quantitative high throughput screen for small molecules that induce DNA re-replication in SW480 colon adenocarcinoma cells; SW480 DNA re-replication, Hoechst DNA content imaging, 48 h; Potency, µM (series often up to 46.1 µM), actives largely listed as activators; hit rate 1.8% among 340,000; note: nearly all actives have a fitted effect of over 55% in size
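Quantitative HTS format with DMSO vehicle controls; 48 hr drug incubation at 37 C, then 40 min Hoechst staining and scanning imager measurement at 405 nm excitation.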
Giardia killer: Small Molecules that selectively kill Giardia lamblia: qHTS; hit rate 0.15% among 340,000; activity change, % at 7.66 µM, hits read low; Giardia lamblia trophozoite viability; in the data active = activity change below about -80%; inconclusive = between about -30% and that limit;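 note: parasites exposed to compound for two days anaerobically before the ATP read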
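Trophozoites 100 cells/well + cpd; 48 hrs, 37 deg C, anaerobic. ATPLite 1-Step added, 15-30 min RT, luminescence read (ATP-based viability).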
MCF10A rerep: A quantitative high throughput screen for small molecules that induce DNA re-replication in MCF 10a normal breast cells; MCF 10A DNA re-replication, Hoechst nuclear intensity, 48 h; Potency, µM (top dose mostly 46.1 µM), hits mostly activators; hit rate 2.9% among 350,000; AID 624296, 2012; note: nearly all actives have a fitted effect of over 50% in size
BCR signal inh: qHTS Assay to Find Inhibitors of Chronic Active B-Cell Receptor Signaling | ABC-DLBCL IkBa-CBG/CBR reporter, luminescence ratio, 4 h | Potency, µM (doses to about 46.1 µM), most hits filed as inhibitors | hit rate 0.05% among 340,000 | AID 493014, 2011; active = well fitted inhibition curve with a large enough effect in the signal ratio, with a control signal flat, not every such curve was filed as active; inconclusive = small, poorly fitted or top-dose-only effect, or effect the other way, or a change in a side signal; the % refers to the signal ratio
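Compounds up to 46 uM were incubated four hours with TMD8 cells whose green CBG68 luciferase is fused to IkappaBalpha; red CBR luminescence normalised the signal, and concentration-effect curves were fitted to fusion, red and ratio data.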
A number is an active result; [ ] = dose if it differs, or a comment. Most compounds without a hit are left out; they make up all but 8.3% or so of the library. Unless noted, calls come from the whole dose curve; as a rule, active = well fitted curve in the direction sought with a large enough effect; inconclusive = small, poorly fitted or top-dose-only effect, or another doubt; inactive = no such curve, though single readings can be large; an effect the other way counts as inactive or inconclusive.

Results for Cc1ccc(NC(=O)CCCNC(=O)c2ccc(Cl)cc2)c(Br)c1 ?
VP16 counter: inactive; RORgamma inh: inactive; SW480 rereplic: inactive; Giardia killer: inactive; MCF10A rerep: inactive; BCR signal inh: inactive

How did O=S(=O)(c1ccc2nc(Nc3ccccc3)ccc2c1)N1CCCCC1 do in these assays?
VP16 counter: inactive; RORgamma inh: inactive; SW480 rereplic: 2.8µM; Giardia killer: inactive; MCF10A rerep: inconclusive; BCR signal inh: inconclusive

How did O=C(NNC(=O)C1CCN(c2ncccn2)CC1)c1ccc(F)cc1 do in these assays?
VP16 counter: inactive; RORgamma inh: inactive; SW480 rereplic: inactive; Giardia killer: inactive; MCF10A rerep: inactive; BCR signal inh: inactive

Results for Clc1ccccc1Nc1c2c(nc3ncnn13)CCC2 ?
VP16 counter: inconclusive; RORgamma inh: 10µM; SW480 rereplic: inactive; Giardia killer: inactive; MCF10A rerep: inactive; BCR signal inh: inconclusive

Results for O=C(NNC(=O)c1ccccc1C(F)(F)F)c1csc(N2CCOCC2)n1 ?
VP16 counter: inactive; RORgamma inh: inactive; SW480 rereplic: inactive; Giardia killer: inactive; MCF10A rerep: inactive; BCR signal inh: inactive

Results for C=CC[N+]1(CC(=O)NCc2ccc(NC(C)=O)cc2)CCOCC1 ?
VP16 counter: inactive; RORgamma inh: inactive; SW480 rereplic: inactive; Giardia killer: inactive; MCF10A rerep: inactive; BCR signal inh: inconclusive

How did CC(=O)OCCCNc1cc(Sc2ccc(C)cc2)c2nonc2c1[N+](=O)[O-] do in these assays?
VP16 counter: inconclusive; RORgamma inh: inactive; SW480 rereplic: inconclusive; Giardia killer: inactive; MCF10A rerep: inconclusive; BCR signal inh: inactive

Results for CN1CCN(c2ccc([N+](=O)[O-])cc2C(=O)c2ccccc2)CC1 ?
VP16 counter: inactive; RORgamma inh: inactive; SW480 rereplic: inconclusive; Giardia killer: inactive; MCF10A rerep: inactive; BCR signal inh: inactive

Results for O=C(NCc1ccccc1)C(=O)NCC(c1ccco1)N1CCOCC1 (centres undefined) ?
VP16 counter: inactive; RORgamma inh: inactive; SW480 rereplic: inactive; Giardia killer: inactive; MCF10A rerep: inactive; BCR signal inh: inactive

How did CC12CCC(C(=O)N/N=C/c3ccc(O)cc3O)(OC1=O)C2(C)C (centres undefined) do in these assays?
VP16 counter: inactive; RORgamma inh: inconclusive; SW480 rereplic: 4.61µM; Giardia killer: inactive; MCF10A rerep: inactive; BCR signal inh: inactive

Results for Cc1ccc(-c2csc(/C(C#N)=C/Nc3ccc4c(c3)OCCO4)n2)cc1 ?
VP16 counter: inactive; RORgamma inh: inactive; SW480 rereplic: inconclusive; Giardia killer: inactive; MCF10A rerep: 3.7µM; BCR signal inh: inactive

What do the screens show for `COc1cccc(C2NC(=S)NC3=C2CCc2ccccc23)c1` (centres undefined)?
VP16 counter: 0.28µM; RORgamma inh: inactive; SW480 rereplic: inactive; Giardia killer: inactive; MCF10A rerep: inactive; BCR signal inh: inactive

How did Cc1ccc(C)c(NC(=S)N2CCN(c3cccc(C(F)(F)F)c3)CC2)c1 do in these assays?
VP16 counter: 11µM; RORgamma inh: 4.5µM; SW480 rereplic: inactive; Giardia killer: inactive; MCF10A rerep: inactive[0.0737 µM]; BCR signal inh: inactive

How did Nc1nc2c(ncn2C2OC(CO)CC2O)c(=O)[nH]1 (centres undefined) do in these assays?
VP16 counter: inconclusive; RORgamma inh: 20µM

What do the screens show for `CCc1ccccc1O`?
VP16 counter: inactive; RORgamma inh: inactive

How did O=C(COC(=O)CCS(=O)(=O)c1ccc(Cl)cc1)NCCc1ccccc1 do in these assays?
VP16 counter: inactive; RORgamma inh: 5.62µM; SW480 rereplic: inactive; Giardia killer: inactive; MCF10A rerep: inactive; BCR signal inh: inactive

How did CC1=CC(=O)C(C(C)C)=C/C1=N/OC(=O)c1cccc([N+](=O)[O-])c1 do in these assays?
VP16 counter: inconclusive; RORgamma inh: 1µM; SW480 rereplic: inactive; Giardia killer: inactive; MCF10A rerep: inactive; BCR signal inh: inconclusive
